# Assay results published in PubChem BioAssay.
# For some of these results: Results with a measured potency or affinity are listed apart. The source made the active and inactive calls.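 How the source made its calls, unless noted: active means compound raising the membrane signal above positive-control mean plus 3 SD in both repeats, and a primary screen hit; inactive means the rest.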
# Legend:
# [1] = system: TRPC4 beta (transient receptor potential cation channel C4), mouse; test: activators of mouse TRPC4 channel, confirmation, cell-based, Fluo4 calcium, HEK293 TRPC4beta/mu-opioid, duplicates, 10 µM (AID 2426;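 active means fluorescence ratio normalized to control raised more than 50% in primary screen plus both repeat runs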;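 on activation: percent rise of integrated ratio over buffer wells lacking compound which define 0%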); conditions: Fluo4 calcium fluorescence, at 10 µM; active compounds read high
# [2] = system: transient receptor potential cation channel C4 beta (TRPC4), mouse; test: activators of mouse TRPC4 channel, confirmation, cell-based, second round, Fluo4, HEK293 TRPC4beta/mu-opioid, 1 µM (AID 2461;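 active means primary screen active and over 50% activation in each of two duplicate runs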;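 on activation: 0% = wells without test compound as baseline of integrated fluorescence ratio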); conditions: Fluo4 calcium fluorescence, at 1 µM; active compounds read high
# [3] = system: TRPC4 (transient receptor potential cation channel C4 beta), mouse; test: positive allosteric modulators of mouse TRPC4, confirmation, cell-based, second round, Fluo-4, HEK293 TRPC4beta/mu-opioid, 1 µM (AID 2554;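 active means primary screen hit whose fluorescence ratio, in both repeats, exceeds the weak agonist control mean by 3 SD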); conditions: DAMGO EC20, Fluo-4 calcium flux, at 1 µM; active compounds read high
# [4] = system: TRPC4 beta (transient receptor potential cation channel C4), mouse; test: positive allosteric modulators of mouse TRPC4, confirmation, cell-based, Fluo-4, HEK293 TRPC4beta/mu-opioid (AID 2555;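 active means primary screen hit whose calcium fluorescence ratio, in both repeats, exceeds the weak agonist control mean by 3 SD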); conditions: DAMGO EC20, Fluo-4 calcium flux, at 10 µM; active compounds read high
# [5] = molecular target: Short transient receptor potential channel 4 (Mus musculus) (UniProt Q9QUQ5); test: inhibitors of mouse TRPC4 channel, confirmation, cell-based, Fluo4, HEK293 TRPC4beta/mu-opioid (AID 2636;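 active means calcium signal cut by more than 3 SD below the full-agonist control yet still positive, in both repeats and the earlier primary screen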); conditions: DAMGO, Fluo4 calcium flux, at 10 µM; active compounds read high
# Chain of Short transient receptor potential channel 4 (Mus musculus) (Q9QUQ5 whole entry, looked up): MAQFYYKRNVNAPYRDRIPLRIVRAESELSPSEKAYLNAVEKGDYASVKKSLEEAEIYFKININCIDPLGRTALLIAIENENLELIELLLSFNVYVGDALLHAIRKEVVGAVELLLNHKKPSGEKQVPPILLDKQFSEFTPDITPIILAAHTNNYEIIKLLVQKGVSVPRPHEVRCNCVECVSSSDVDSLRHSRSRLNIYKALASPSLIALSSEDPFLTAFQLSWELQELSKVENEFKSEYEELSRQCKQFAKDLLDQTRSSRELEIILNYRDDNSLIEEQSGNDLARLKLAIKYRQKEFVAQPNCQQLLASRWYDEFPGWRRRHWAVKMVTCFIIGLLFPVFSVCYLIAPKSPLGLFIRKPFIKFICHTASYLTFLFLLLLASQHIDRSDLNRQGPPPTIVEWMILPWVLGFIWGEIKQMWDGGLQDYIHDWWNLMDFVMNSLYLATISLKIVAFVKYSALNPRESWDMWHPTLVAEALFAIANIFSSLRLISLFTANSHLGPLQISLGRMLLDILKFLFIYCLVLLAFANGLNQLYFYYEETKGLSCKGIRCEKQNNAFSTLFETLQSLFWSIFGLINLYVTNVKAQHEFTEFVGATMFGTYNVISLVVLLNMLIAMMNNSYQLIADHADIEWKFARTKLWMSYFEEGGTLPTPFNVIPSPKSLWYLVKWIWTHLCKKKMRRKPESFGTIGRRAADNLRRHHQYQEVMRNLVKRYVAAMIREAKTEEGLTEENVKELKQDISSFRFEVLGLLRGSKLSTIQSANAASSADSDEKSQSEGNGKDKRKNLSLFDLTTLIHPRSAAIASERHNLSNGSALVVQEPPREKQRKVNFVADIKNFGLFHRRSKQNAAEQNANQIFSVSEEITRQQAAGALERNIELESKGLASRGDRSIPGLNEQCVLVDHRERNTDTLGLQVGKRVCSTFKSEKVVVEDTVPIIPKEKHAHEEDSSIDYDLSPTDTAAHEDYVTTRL
# [6] = molecular target: Short transient receptor potential channel 4 (Mus musculus) (UniProt Q9QUQ5); test: inhibitors of mouse TRPC4 channel, confirmation, cell-based, second round, Fluo4, HEK293 TRPC4beta/mu-opioid, 1 µM (AID 2637;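 active means calcium signal ratio cut to more than 3 SD under the fully stimulated control mean yet still positive, in both repeats and the primary screen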;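 on inhibition: percent of integrated ratio relative to wells lacking test compound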); conditions: Fluo4 calcium flux, DAMGO, at 1 µM; active compounds read high
# [7] = molecular target: Short transient receptor potential channel 4 (Mus musculus) (UniProt Q9QUQ5); test: TRPC4 positive allosteric modulators, dose response, cell-based, HEK293 TRPC4/mu-opioid, Fluo-4 calcium, EC20 DAMGO (AID 434941;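 active means earlier screen potentiator hit that boosts the TRPC4 ion channel at some dose, with a dose response; inactive means no potentiation, no dose response, or not a prior hit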;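 further: calcium entry triggered by an EC20 dose of DAMGO at the co-expressed mu-opioid receptor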)
# [8] = molecular target: Short transient receptor potential channel 6 (Mus musculus) (UniProt Q61143); test: inhibition of mouse TRPC6 channel, confirmation, selectivity assay for TRPC4 inhibitor project, cell-based, HEK293, membrane potential dye, duplicate (AID 434948;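 active means active in primary screen and both duplicates, each dropping signal beyond three positive-control SD with fluorescence still positive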); conditions: HEK293 TRPC6, membrane potential dye fluorescence, at 10 µM, stimulated with maximal-effect acetylcholine; active compounds read high
# Chain of Short transient receptor potential channel 6 (Mus musculus) (Q61143 whole entry, looked up): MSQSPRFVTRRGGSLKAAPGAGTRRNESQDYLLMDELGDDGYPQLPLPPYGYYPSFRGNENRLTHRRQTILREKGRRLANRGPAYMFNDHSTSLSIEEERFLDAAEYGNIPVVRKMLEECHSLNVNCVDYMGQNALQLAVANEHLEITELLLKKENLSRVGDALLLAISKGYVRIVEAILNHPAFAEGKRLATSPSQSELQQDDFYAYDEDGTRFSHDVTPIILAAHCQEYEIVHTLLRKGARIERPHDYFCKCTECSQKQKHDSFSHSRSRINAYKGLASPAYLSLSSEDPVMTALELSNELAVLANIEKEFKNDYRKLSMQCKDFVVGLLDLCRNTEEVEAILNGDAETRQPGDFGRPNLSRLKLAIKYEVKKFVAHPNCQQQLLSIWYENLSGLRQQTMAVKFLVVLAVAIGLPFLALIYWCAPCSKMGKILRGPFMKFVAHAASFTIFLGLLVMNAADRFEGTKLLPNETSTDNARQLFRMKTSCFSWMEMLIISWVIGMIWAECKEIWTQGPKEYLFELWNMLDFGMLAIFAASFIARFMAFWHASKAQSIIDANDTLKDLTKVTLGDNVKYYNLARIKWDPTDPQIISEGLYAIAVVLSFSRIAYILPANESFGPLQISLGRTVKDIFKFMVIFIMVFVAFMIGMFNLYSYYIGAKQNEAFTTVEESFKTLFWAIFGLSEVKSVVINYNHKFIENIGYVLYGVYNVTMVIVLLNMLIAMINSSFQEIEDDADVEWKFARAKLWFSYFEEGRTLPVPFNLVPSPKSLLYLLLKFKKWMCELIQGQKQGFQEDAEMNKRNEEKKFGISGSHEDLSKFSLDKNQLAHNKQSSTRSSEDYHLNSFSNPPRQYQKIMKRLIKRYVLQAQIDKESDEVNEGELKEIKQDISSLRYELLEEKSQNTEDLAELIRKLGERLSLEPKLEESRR
# [9] = molecular target: Short transient receptor potential channel 6 (Mus musculus) (UniProt Q61143); test: activation of mouse TRPC6 channel, confirmation, selectivity assay for TRPC4 activator project, cell-based, HEK293, membrane potential dye, duplicate (AID 434950;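 active means membrane potential signal rise above negative control mean plus 3 SD in both duplicates, also active in the earlier TRPC4 screen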;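 on activation: 0% = buffer only wells and 100% = acetylcholine maximal-effect wells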); conditions: HEK293 TRPC6, membrane potential fluorescence, at 10 µM; active compounds read high
# [10] = molecular target: Short transient receptor potential channel 6 (Mus musculus) (UniProt Q61143); test: TRPC6 potentiation by TRPC4 potentiator hits, confirmation, selectivity assay for TRPC4 potentiator project, HEK293 cells, membrane potential dye, duplicate (AID 434952); conditions: HEK293 TRPC6, membrane potential dye fluorescence, at 10 µM, maximal acetylcholine added after compound; active compounds read high
# [11] = molecular target: Short transient receptor potential channel 4 (Mus musculus) (UniProt Q9QUQ5); test: calcium flux activators in TRPC4/5HT1a cells, counter-screen for TRPC4 activator project, cell-based, second counter screen, HEK293 TRPC4/5HT1a, Fluo-4 (AID 434977;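 active means calcium signal rise above buffer-control mean plus 5 SD in both duplicates, and also a hit in the primary screen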;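 on activation: plate controls were assay buffer for no effect and maximal serotonin response for full effect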); conditions: Fluo-4 calcium flux, at 10 µM; active compounds read high
# [12] = calcium flux inhibitors in TRPC4/5HT1a cells, confirmation, counter-screen for TRPC4 inhibitor project, cell-based, second counter screen, HEK293 TRPC4/5HT1a, Fluo-4 (AID 434978;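 active means primary screen active whose calcium signal fell more than 3 SD beyond the full-serotonin control mean in both duplicate plates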;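 on outcome: serotonin given first at submaximal then at maximal dose after compound preincubation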); conditions: Fluo-4 calcium flux, at 10 µM, serotonin added to trigger calcium flux; active compounds read high
# [13] = system: TRPC4 (mouse), co-expressed with 5HT1a in HEK293; test: calcium flux potentiators in TRPC4/5HT1a cells, confirmation, counter-screen for TRPC4 potentiator project, cell-based, second counter screen, HEK293 TRPC4/5HT1a, Fluo-4 (AID 434979;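 active means signal rise over 3 SD above mean of control wells given weak agonist, in both repeats and first screen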); conditions: Fluo-4 calcium flux, at 10 µM, serotonin added at its EC20 dose; active compounds read high
# [14] = calcium flux activation in mu-opioid HEK293 cells, confirmation, counter-screen for TRPC4 activator project, cell-based, HEK293 mu-opioid receptor line (AID 449723;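 active means hit in primary screen, with calcium signal over 5 SD above buffer well mean in both duplicates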;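 further: counter screen cells carry the mu-opioid receptor alone and lack TRPC4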); conditions: Fluo-4 calcium fluorescence, at 10 µM; active compounds read high
# [15] = calcium flux enhancement in mu-opioid HEK293 cells, confirmation, counter-screen for TRPC4 allosteric potentiator project, cell-based, HEK293 mu-opioid receptor line (AID 449724;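 active means calcium signal rise more than 3 SD above the low-dose agonist control mean, in both duplicate plates and the primary screen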); conditions: Fluo-4 calcium flux, at 10 µM, compound added before EC20 DAMGO stimulus; active compounds read high
# [16] = molecular target: Short transient receptor potential channel 4 (Mus musculus) (UniProt Q9QUQ5); test: mouse TRPC4 channel inhibitors, dose response, cell-based, HEK293 TRPC4/mu-opioid, Fluo-4 calcium (AID 434942;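 active means primary screen inhibitor hit that blocks the TRPC4 channel at some tested dose, yielding a dose curve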)
compound,measurement,setting,value
CN1C2C=C(N(CCc3c[nH]c4ccccc34)C(=O)c3ccc(Cl)cc3)CC1CC2 (configuration not stated),activation,[1],130% (active)
same,outcome,[2],inactive
same,outcome,[3],inactive
same,outcome,[4],inactive
same,outcome,[5],inactive
same,inhibition,[6],80% (active)
same,outcome,[7],inactive
same,outcome,[8],inactive
same,outcome,[9],inactive
same,outcome,[10],inactive
same,outcome,[11],inactive
same,outcome,[12],inactive
same,outcome,[13],inactive
same,outcome,[14],inactive
same,outcome,[15],inactive
Cc1ccc2c(nc3s/c(=C\c4ccc(-c5ccccc5C(=O)O)o4)c(=O)n32)c1C,activation,[1],232% (active)
same,outcome,[2],inactive
same,outcome,[3],inactive
same,outcome,[4],inactive
same,outcome,[5],inactive
same,outcome,[6],inactive
same,outcome,[7],inactive
same,outcome,[8],inactive
same,activation,[9],805% (active)
same,outcome,[10],inactive
same,activation,[11],182% (active)
same,inhibition,[12],28.9% (active)
same,outcome,[13],inactive
same,activation,[14],203% (active)
same,outcome,[15],inactive
NC(=Nc1ccccc1)Nc1ccccc1,activation,[1],224% (active)
same,outcome,[2],inactive
same,outcome,[3],inactive
same,outcome,[4],inactive
same,outcome,[5],inactive
same,outcome,[6],inactive
same,outcome,[7],inactive
same,outcome,[16],inactive
same,outcome,[8],inactive
same,activation,[9],51% (active)
same,outcome,[10],inactive
same,activation,[11],94.2% (active)
same,outcome,[12],inactive
same,outcome,[13],inactive
same,activation,[14],64.1% (active)
same,outcome,[15],inactive
O=C(NC(=S)NNC(=O)c1ccco1)c1ccc(Br)cc1,activation,[1],149% (active)
same,outcome,[2],inactive
same,outcome,[3],inactive
same,outcome,[4],inactive
same,outcome,[5],inactive
same,outcome,[6],inactive
same,outcome,[7],inactive
same,outcome,[8],inactive
same,activation,[9],32.5% (active)
same,outcome,[10],inactive
same,activation,[11],22.9% (active)
same,outcome,[12],inactive
same,outcome,[13],inactive
same,outcome,[14],inactive
same,outcome,[15],inactive
COc1ccc2nc(NS(=O)(=O)c3ccc(NC(C)=O)cc3)sc2c1,outcome,[1],inactive
same,outcome,[2],inactive
same,outcome,[3],inactive
same,outcome,[4],inactive
same,inhibition,[5],73% (active)
same,outcome,[6],inactive
same,outcome,[7],inactive
same,outcome,[8],inactive
same,activation,[9],37.5% (active)
same,outcome,[10],inactive
same,outcome,[11],inactive
same,outcome,[12],inactive
same,outcome,[13],inactive
same,outcome,[14],inactive
same,outcome,[15],inactive
CN(C)C(CNC(=O)c1ccc(C(F)(F)F)cc1)c1ccco1 (configuration not stated),activation,[1],55% (active)
same,outcome,[2],inactive
same,outcome,[3],inactive
same,outcome,[4],inactive
same,inhibition,[5],96% (active)
same,inhibition,[6],92% (active)
same,outcome,[7],inactive
same,outcome,[8],inactive
same,activation,[9],28.5% (active)
same,outcome,[10],inactive
same,outcome,[11],inactive
same,outcome,[12],inactive
same,outcome,[13],inactive
same,outcome,[14],inactive
same,outcome,[15],inactive
Cc1ccccc1C(=O)NNC(=S)NC(=O)c1ccc(Cl)cc1Cl,activation,[1],293% (active)
same,outcome,[2],inactive
same,outcome,[3],inactive
same,outcome,[4],inactive
same,outcome,[5],inactive
same,outcome,[6],inactive
same,outcome,[7],inactive
same,outcome,[16],inactive
same,outcome,[8],inactive
same,activation,[9],35% (active)
same,outcome,[10],inactive
same,activation,[11],182% (active)
same,outcome,[12],inactive
same,outcome,[13],inactive
same,activation,[14],84.2% (active)
same,outcome,[15],inactive
CCNC(=S)N1CCC(C(O)(c2ccccc2)c2ccccc2)CC1,activation,[1],117% (active)
same,outcome,[2],inactive
same,outcome,[3],inactive
same,outcome,[4],inactive
same,inhibition,[5],96% (active)
same,outcome,[6],inactive
same,outcome,[7],inactive
same,outcome,[8],inactive
same,activation,[9],41.5% (active)
same,outcome,[10],inactive
same,outcome,[11],inactive
same,outcome,[12],inactive
same,outcome,[13],inactive
same,outcome,[14],inactive
same,outcome,[15],inactive
COc1ccc(C(=O)NNC(=S)NC(=O)c2ccccc2)cc1,activation,[1],130% (active)
same,outcome,[2],inactive
same,outcome,[3],inactive
same,outcome,[4],inactive
same,outcome,[5],inactive
same,outcome,[6],inactive
same,outcome,[7],inactive
same,outcome,[16],inactive
same,outcome,[8],inactive
same,activation,[9],32% (active)
same,outcome,[10],inactive
same,activation,[11],87.5% (active)
same,outcome,[12],inactive
same,outcome,[13],inactive
same,activation,[14],32.5% (active)
same,outcome,[15],inactive
CCOC(=O)C1(CC2CC2)CCN(Cc2ccc(O)c(Cl)c2)CC1,outcome,[1],inactive
same,outcome,[2],inactive
same,outcome,[3],inactive
same,outcome,[4],inactive
same,inhibition,[5],97% (active)
same,inhibition,[6],63% (active)
same,outcome,[7],inactive
same,outcome,[8],inactive
same,activation,[9],82% (active)
same,outcome,[10],inactive
same,outcome,[11],inactive
same,outcome,[12],inactive
same,outcome,[13],inactive
same,outcome,[14],inactive
same,outcome,[15],inactive
Cc1cccc(C(=O)NNC(=S)NC(=O)c2ccccc2)c1,activation,[1],230% (active)
same,outcome,[2],inactive
same,outcome,[3],inactive
same,outcome,[4],inactive
same,outcome,[5],inactive
same,outcome,[6],inactive
same,outcome,[7],inactive
same,outcome,[16],inactive
same,outcome,[8],inactive
same,activation,[9],54.5% (active)
same,outcome,[10],inactive
same,activation,[11],153% (active)
same,outcome,[12],inactive
same,outcome,[13],inactive
same,activation,[14],83.3% (active)
same,outcome,[15],inactive
CC(C)(C)C(=O)NC(=S)NNC(=O)C(c1ccccc1)c1ccccc1,activation,[1],286% (active)
same,outcome,[2],inactive
same,outcome,[3],inactive
same,outcome,[4],inactive
same,outcome,[5],inactive
same,outcome,[6],inactive
same,outcome,[7],inactive
same,outcome,[16],inactive
same,outcome,[8],inactive
same,activation,[9],46% (active)
same,outcome,[10],inactive
same,activation,[11],158% (active)
same,outcome,[12],inactive
same,outcome,[13],inactive
same,activation,[14],119% (active)
same,outcome,[15],inactive
CC1CN(C(=O)c2ccc(NS(=O)(=O)c3ccc(C(C)(C)C)cc3)cc2)CC(C)O1 (configuration not stated),activation,[1],63% (active)
same,outcome,[2],inactive
same,outcome,[3],inactive
same,outcome,[4],inactive
same,outcome,[5],inactive
same,outcome,[6],inactive
same,outcome,[7],inactive
same,outcome,[16],inactive
same,outcome,[8],inactive
same,activation,[9],39.5% (active)
same,outcome,[10],inactive
same,activation,[11],30.9% (active)
same,outcome,[12],inactive
same,outcome,[13],inactive
same,activation,[14],16.1% (active)
same,outcome,[15],inactive
COc1ccc(C(CNC(=O)Cc2ccc3ccccc3c2)N(C)C)cc1 (configuration not stated),activation,[1],171% (active)
same,activation,[2],88% (active)
same,outcome,[3],inactive
same,outcome,[4],inactive
same,outcome,[5],inactive
same,inhibition,[6],98% (active)
same,outcome,[7],inactive
same,outcome,[8],inactive
same,activation,[9],55.5% (active)
same,outcome,[10],inactive
same,outcome,[11],inactive
same,outcome,[12],inactive
same,outcome,[13],inactive
same,outcome,[14],inactive
same,outcome,[15],inactive
CCN1/C(=C\c2ccc3ccccc3[n+]2CC)Sc2cc(C)ccc21,activation,[1],544% (active)
same,activation,[2],147% (active)
same,outcome,[3],inactive
same,potentiation,[4],18% (active)
same,outcome,[5],inactive
same,outcome,[6],inactive
same,outcome,[7],inactive
same,outcome,[16],inactive
same,outcome,[8],inactive
same,outcome,[9],inactive
same,outcome,[10],inactive
same,activation,[11],600% (active)
same,outcome,[12],inactive
same,potentiation,[13],110% (active)
same,activation,[14],672% (active)
same,activation,[15],27400% (active)
